The list is not random: actives were taken first. Their share in the collection is about 10%.
GPT2 inhibitor – GPT2 alanine aminotransferase inhibition; Q8TD30; Recombinant GPT2, coupled pyruvate oxidase/HRP Amplex Red fluorescence; Potency, µM (highest dose often 57.7 µM), hits mostly inhibitors; 100,000 compounds, 0.25% hits; further: nearly all actives have a fitted effect of over 60% in size
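Inhibition is scored from Amplex Red fluorescence generated when pyruvate oxidase and HRP act on pyruvate released by GPT2. Reactions contain 10ng/uL enzyme, 250uM a-KG and 2mM L-alanine and run 30 min at room temperature.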
HEK293 tox – HEK 293 cell cytotoxicity. 94,000 compounds, 6.6% hits. Potency, µM (highest dose often 115 µM), usual class: inhibitors. HEK 293 viability, ATP luminescence (CellTiter-Glo), 48-72 h; further: nearly all actives have a fitted effect of over 60% in size
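Luminescence from cellular ATP, measured with CellTiter-Glo, indicates HEK 293 viability. Cells plated at 250 cells/well are treated with compound for 48 or 72 hr at 37 degree Celsius before reagent addition.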
Luciferase inh – Photinus pyralis luciferase inhibition | Potency, µM (top dose mostly 115 µM), hits mostly inhibitors | 76,000 compounds, 2.5% hits | purified P. pyralis luciferase, luminescence, biochemical; further: nearly all actives have a fitted effect of over 65% in size
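Inhibitors were tested against purified firefly luciferase in a biochemical, low-substrate format (both substrates at 10uM) and luminescence measured with a CCD imager.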
3T3 cytotox – NIH 3T3 cell cytotoxicity; NIH 3T3 viability, CellTiter-Glo ATP luminescence, 48-72 h; Potency, µM (top dose mostly 96.7 µM), usual class: inhibitors; 94,000 compounds, 4.3% hits; AID 1345082; further: nearly all actives have a fitted effect of over 55% in size
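Cytotoxicity is measured as loss of cellular ATP: NIH 3T3 cells (400/well) are exposed to compound for 48 or 72 hr at 37 °C, then CellTiter-Glo luminescence is imaged after 10 min at room temperature.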
hNpr1 antagonist – blocks ANP-stimulated signaling of human Npr1 receptor; P16066; HEK293 hNpr1 GloSensor cGMP, ANP-stimulated luminescence; Potency, µM (highest dose often 46.3 µM), actives largely listed as inhibitors; 76,000 compounds, 1.6% hits; AID 1347048; calls by dose curve; further: nearly all actives have a fitted effect of over 60% in size
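Compound pre-incubated 30 min at room temperature on GloSensor-loaded HEK293 cells stably carrying hNpr1 and the pGS-40F cGMP biosensor. Stimulation uses hNppA at 0.1 nM final; luminescence is taken at baseline and 20 min post-agonist.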
Npr1 antag conf – confirmation of human Npr1 natriuretic peptide receptor antagonists; shares compounds with hNpr1 antagonist; HEK293 hNpr1 cGMP GloSensor luminescence, ANP-stimulated; Potency, µM (titrated, usually from 57.6 µM), most hits filed as inhibitors; 1,400 compounds, 76% hits; calls by dose curve; further: nearly all actives have a fitted effect of over 70% in size
Npr2 selectivity – selectivity test of Npr1 antagonists against human Npr2 | shares compounds with hNpr1 antagonist | HEK293 hNpr2 GloSensor cGMP luminescence, CNP-stimulated | Potency, µM (top dose mostly 57.6 µM), most hits filed as inhibitors | 1,400 compounds, 67% hits | AID 1347046; calls by dose curve; further: nearly all actives have a fitted effect of over 70% in size
Target sequence (P20594 whole entry, looked up): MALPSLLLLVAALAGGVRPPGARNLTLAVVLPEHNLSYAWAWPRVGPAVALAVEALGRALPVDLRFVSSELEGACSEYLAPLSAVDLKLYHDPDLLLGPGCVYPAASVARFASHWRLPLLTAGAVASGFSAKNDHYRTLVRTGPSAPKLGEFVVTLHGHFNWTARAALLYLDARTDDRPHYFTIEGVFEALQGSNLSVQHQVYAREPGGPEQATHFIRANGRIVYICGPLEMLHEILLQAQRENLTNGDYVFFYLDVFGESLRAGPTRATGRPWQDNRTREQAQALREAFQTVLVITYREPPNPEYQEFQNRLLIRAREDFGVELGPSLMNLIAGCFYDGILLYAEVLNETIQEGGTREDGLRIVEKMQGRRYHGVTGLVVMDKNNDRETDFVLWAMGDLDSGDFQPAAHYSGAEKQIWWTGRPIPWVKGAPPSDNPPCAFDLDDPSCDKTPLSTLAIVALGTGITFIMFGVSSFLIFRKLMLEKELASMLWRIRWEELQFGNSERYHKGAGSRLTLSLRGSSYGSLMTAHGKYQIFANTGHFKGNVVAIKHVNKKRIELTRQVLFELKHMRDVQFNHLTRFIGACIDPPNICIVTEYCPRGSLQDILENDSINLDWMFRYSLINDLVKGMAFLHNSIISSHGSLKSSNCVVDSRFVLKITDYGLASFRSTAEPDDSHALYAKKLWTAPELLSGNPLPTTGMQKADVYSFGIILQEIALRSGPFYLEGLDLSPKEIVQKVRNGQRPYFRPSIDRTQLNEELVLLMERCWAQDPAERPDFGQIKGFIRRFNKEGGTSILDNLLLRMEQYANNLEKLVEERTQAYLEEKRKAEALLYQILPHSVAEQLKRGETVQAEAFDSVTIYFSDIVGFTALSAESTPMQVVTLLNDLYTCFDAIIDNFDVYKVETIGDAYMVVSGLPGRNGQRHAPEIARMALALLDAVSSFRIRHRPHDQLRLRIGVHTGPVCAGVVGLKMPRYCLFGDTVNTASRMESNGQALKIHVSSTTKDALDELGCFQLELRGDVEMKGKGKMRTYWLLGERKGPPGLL
FLuc inh counter – inhibits firefly luciferase, false Npr1 antagonist flag. Potency, µM (highest dose often 57.6 µM), most hits filed as inhibitors. purified FLuc enzyme, luminescence, Km substrate. 1,400 compounds, 0.7% hits. shares compounds with hNpr1 antagonist
GloSensor cGMP – control cell line activity, Npr1 antagonist counter-screen; shares compounds with hNpr1 antagonist; HEK293 GloSensor cGMP, SNP-stimulated, luminescence; AID 1347051; 1,400 compounds, 69% hits; Potency, µM (titrated, usually from 57.6 µM), usual class: inhibitors; calls by dose curve; further: nearly all actives have a fitted effect of over 70% in size
Each line names hits and unclear results; the compound was inactive in the other large screens (follow-up assays come after a bar, where shown). Unless noted, the call rests on the fitted dose curve; in most records, active means well fitted curve in the direction sought with a large enough effect; inconclusive means small, poorly fitted or top-dose-only effect, or another doubt; inactive means no such curve, though single readings can be large; an effect the other way counts as inactive or inconclusive.

O=C1COc2ccc(-c3ccc(Cl)cc3)nc2CN1Cc1ccccc1	HEK293 tox 63.1µM, 3T3 cytotox inconclusive, hNpr1 antagonist inconclusive | Npr1 antag conf 31.4µM | Npr2 selectivity 22.2µM | FLuc inh counter inactive | GloSensor cGMP inconclusive
O=C(NC[C@H]1Cn2cc(-c3ccccc3)nc2CO1)c1ccccc1	Luciferase inh inconclusive
COc1ccc(-c2cnc3[nH]cc(CC(=O)Nc4ccc(OC)nc4)c3c2)cc1	HEK293 tox inconclusive, 3T3 cytotox inconclusive, hNpr1 antagonist inconclusive | Npr1 antag conf inconclusive | Npr2 selectivity inconclusive | FLuc inh counter inactive | GloSensor cGMP inconclusive
O=C(COc1ccc(F)cc1)N1CCC(n2cc(-c3nc(C4CC4)no3)nn2)C1 (configuration not stated)	3T3 cytotox inconclusive
Cc1cc(C(=O)Nc2cccc(-c3nnc4n3CCCC4)c2)n[nH]1	hNpr1 antagonist inconclusive | Npr1 antag conf inconclusive | Npr2 selectivity inconclusive | FLuc inh counter inactive | GloSensor cGMP inconclusive
Cn1cc(-c2ccc(O)c(F)c2)c2nc(COc3ccc(Cl)cc3)cn2c1=O	HEK293 tox 31.6µM, 3T3 cytotox 31.6µM, hNpr1 antagonist 14.1µM | Npr1 antag conf 31.4µM | Npr2 selectivity 31.4µM | FLuc inh counter inconclusive | GloSensor cGMP 28µM
CCNC(=O)CC1=CSC2=NC(C)=C(C(=O)Nc3ccccc3)C(c3ccc(F)cc3)N12 (configuration not stated)	HEK293 tox inconclusive, hNpr1 antagonist inconclusive | Npr1 antag conf inconclusive | Npr2 selectivity inactive | FLuc inh counter inactive | GloSensor cGMP inactive
Cc1cccc2c1nc1n2[C@@H](CNS(=O)(=O)c2ccccc2)COC1	HEK293 tox inconclusive, 3T3 cytotox inconclusive, hNpr1 antagonist inconclusive
Cc1c(C(=O)N(C)Cc2cc(-c3cccnc3)no2)oc2c(F)cccc12	HEK293 tox inconclusive, 3T3 cytotox inconclusive, hNpr1 antagonist inconclusive | Npr1 antag conf inconclusive | Npr2 selectivity inactive | FLuc inh counter inactive | GloSensor cGMP inactive
COc1ccc(CCNC(=O)C2(Cc3ccccc3)CCCCC(=O)N2)cc1OC (configuration not stated)	none (no result: Luciferase inh, hNpr1 antagonist)
COc1ccc(S(=O)(=O)NC[C@H]2COCc3nc4c(C)cccc4n32)cc1	HEK293 tox inconclusive, 3T3 cytotox inconclusive, hNpr1 antagonist 25µM | Npr1 antag conf 18µM | Npr2 selectivity 22µM | FLuc inh counter inactive | GloSensor cGMP 14µM
Cc1ncsc1CN1CCCCC1c1nc(CCOc2ccc(F)cc2)no1 (configuration not stated)	HEK293 tox 16µM, 3T3 cytotox inconclusive, hNpr1 antagonist 10µM | Npr1 antag conf 22µM | Npr2 selectivity 19µM | FLuc inh counter inactive | GloSensor cGMP 19µM
CC1=C(C(=O)OC(C)C)C(c2ccccc2Cl)N2C(CC(=O)NCC3CC3)=CSC2=N1 (configuration not stated)	HEK293 tox inconclusive, 3T3 cytotox inconclusive, hNpr1 antagonist 11µM | Npr1 antag conf inconclusive | Npr2 selectivity 22µM | FLuc inh counter inactive | GloSensor cGMP inconclusive
CC1CCCN(C(=O)c2cc3c(s2)CCN(C(=O)c2ccc(Cl)cc2)C3)C1 (configuration not stated)	HEK293 tox 45µM, 3T3 cytotox inconclusive | Npr1 antag conf 27µM | Npr2 selectivity 27µM | FLuc inh counter inactive | GloSensor cGMP 24µM
O=C(c1ccc(C(F)(F)F)cc1)N1CCC2(CC1)C(=NC1CCCCC1)NC(=O)N2c1cc(F)cc(F)c1	GPT2 inhibitor inconclusive, 3T3 cytotox inconclusive (no result: Luciferase inh, hNpr1 antagonist)
CCCCn1c(=O)c(C(=O)N2CCN(C(=O)Cc3ccc(F)cc3)CC2)nc2cccnc21	none (no result: Luciferase inh, hNpr1 antagonist)
Cn1ncc2c(C(=O)Nc3ccccc3Cl)cc(-c3cccc(F)c3)nc21	HEK293 tox inconclusive (no result: GPT2 inhibitor, Luciferase inh, hNpr1 antagonist)
O=C(NC1CCN(c2cc(-c3ccc(F)cc3)[nH]n2)CC1)c1cccc2[nH]ccc12	HEK293 tox 40µM, 3T3 cytotox 40µM, hNpr1 antagonist inconclusive | Npr1 antag conf inconclusive | Npr2 selectivity inconclusive | FLuc inh counter inactive | GloSensor cGMP inactive
Clc1ccc(C2CN(c3cc(C4CC4)ncn3)CCO2)cc1 (configuration not stated)	HEK293 tox 25.1µM, 3T3 cytotox inconclusive, hNpr1 antagonist 11.2µM | Npr1 antag conf 19.3µM | Npr2 selectivity 21.7µM | FLuc inh counter inactive | GloSensor cGMP 17.2µM
O=[S+]([O-])(c1cccc(C(F)(F)F)c1)N1CCN(Cc2ccccc2-c2ccccc2F)CC1	HEK293 tox inconclusive, 3T3 cytotox inconclusive (no result: Luciferase inh, hNpr1 antagonist)
COc1ccc(OC)c(CNC(=O)c2ccc(-c3ccc(N4CCSCC4)nc3)cc2)c1	HEK293 tox inconclusive, 3T3 cytotox inconclusive, hNpr1 antagonist 7.1µM | Npr1 antag conf 6.9µM | Npr2 selectivity 6.9µM | FLuc inh counter inactive | GloSensor cGMP 6.1µM
O=C(c1ccccc1)N1CCc2sc(C(=O)N3CCN(c4ccc(F)cc4)CC3)cc2C1	HEK293 tox inconclusive, 3T3 cytotox inconclusive, hNpr1 antagonist 7.1µM | Npr1 antag conf 9.7µM | Npr2 selectivity 11µM | FLuc inh counter inactive | GloSensor cGMP 6.9µM
O=C(NCCOc1ccccc1)c1cnc2n1CCN(Cc1c[nH]c3ccccc13)CC2	HEK293 tox 100µM, 3T3 cytotox inconclusive, hNpr1 antagonist inconclusive | Npr1 antag conf 31µM | Npr2 selectivity inconclusive | FLuc inh counter inactive | GloSensor cGMP 35µM
Cc1ccccc1-c1cnc2[nH]cc(CC(=O)NCc3ccco3)c2c1	HEK293 tox 71µM, 3T3 cytotox inconclusive, hNpr1 antagonist 32µM | Npr1 antag conf 35µM | Npr2 selectivity 31µM | FLuc inh counter inactive | GloSensor cGMP 25µM
CC1=NS(=O)(=O)N(C)C=C1C(=O)OCc1nc(-c2cccc(C)c2)no1	HEK293 tox inconclusive, 3T3 cytotox inconclusive, hNpr1 antagonist 11µM | Npr1 antag conf 15µM | Npr2 selectivity 14µM | FLuc inh counter inactive | GloSensor cGMP 14µM
CC(C)c1ccc(C(=O)N2CCc3[nH]nc(C(=O)NCCCc4ccccc4)c3C2)cc1	none
COc1ccc(NC(=O)c2ccc3c(c2)NC(C)(COc2ccccc2)CO3)cc1OC (configuration not stated)	HEK293 tox inconclusive, 3T3 cytotox inconclusive
COc1ccc(S(=O)(=O)N[C@H]2[C@H](O)[C@H](O)C[C@@H]2c2ccccc2C)cc1	none

Compound activity as filed in PubChem.
